Assay results as given in PubChem BioAssay (NCATS).
Inconclusive results are not listed. Activity calls are given as the source filed them. The call rests on the fitted dose curve; in most records, active means well fitted curve in the direction sought with a large enough effect; inconclusive means small, poorly fitted or top-dose-only effect, or another doubt; inactive means no such curve, though single readings can be large; an effect the other way counts as inactive or inconclusive.

What was measured:
MCC-13 = assay: qHTS assay to identify novel small-molecules to repurpose for Merkel cell carcinoma treatment (AID 1296009); settings: MCC and control cell lines, CellTiter-Glo viability, 72 h; series mostly up to 46 µM; further: nearly all actives have a fitted effect of over 60% in size
Procedure, shortened: (§1)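 After compound transfer in DMSO, plates were kept 72 hr at 37 degree celsius. Luminescent ATP signal from CellTiter-Glo served as viability measure, normalized against DMSO and no-cell controls.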

MCC-26 = assay: as above; settings: MCC and control cell lines, CellTiter-Glo viability, 72 h; series mostly up to 46 µM
Procedure, shortened: as §1

MKL-1 = assay: as above; settings: MCC and control cell lines, CellTiter-Glo viability, 72 h; series mostly up to 46 µM
Procedure, shortened: as §1

MKL-2 = assay: as above; settings: MCC and control cell lines, CellTiter-Glo viability, 72 h; series mostly up to 46 µM
Procedure, shortened: as §1

UISO = assay: as above; settings: MCC and control cell lines, CellTiter-Glo viability, 72 h; series mostly up to 46 µM
Procedure, shortened: as §1

WaGa = assay: as above; settings: MCC and control cell lines, CellTiter-Glo viability, 72 h; series mostly up to 46 µM
Procedure, shortened: as §1

C33A = assay: Primary qHTS to identify gynecologic anti-cancer compounds using libraries of approved drugs and bioactive compounds (AID 1345084); settings: Gynecologic cancer cell panel viability, ATPlite luminescence, 48 h; series mostly up to 57.5 µM; further: nearly all actives have a fitted effect of over 55% in size
Procedure, shortened: (§2)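 Five-point cytotoxicity, 48 h drug exposure at 37 C, 5% CO2, on cells seeded 16 h beforehand. ATP content read by ATPlite luminescence.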

CAOV3 = assay: as above; settings: Gynecologic cancer cell panel viability, ATPlite luminescence, 48 h; series mostly up to 57.5 µM
Procedure, shortened: as §2

CASKI = assay: as above; settings: Gynecologic cancer cell panel viability, ATPlite luminescence, 48 h; series mostly up to 57.5 µM
Procedure, shortened: as §2

Es-2 = assay: as above; settings: Gynecologic cancer cell panel viability, ATPlite luminescence, 48 h; series mostly up to 57.5 µM
Procedure, shortened: as §2

HeLa = assay: as above; settings: Gynecologic cancer cell panel viability, ATPlite luminescence, 48 h; series mostly up to 57.5 µM
Procedure, shortened: as §2

Hek293T = assay: as above; settings: Gynecologic cancer cell panel viability, ATPlite luminescence, 48 h, control line for the selectivity index; series mostly up to 57.5 µM
Procedure, shortened: as §2

JEG-3 = assay: as above; settings: Gynecologic cancer cell panel viability, ATPlite luminescence, 48 h; series mostly up to 57.5 µM
Procedure, shortened: as §2

OV90 = assay: as above; settings: Gynecologic cancer cell panel viability, ATPlite luminescence, 48 h; series mostly up to 57.5 µM
Procedure, shortened: as §2

PA-1 = assay: as above; settings: Gynecologic cancer cell panel viability, ATPlite luminescence, 48 h; series mostly up to 57.5 µM
Procedure, shortened: as §2

SKOV3 = assay: as above; settings: Gynecologic cancer cell panel viability, ATPlite luminescence, 48 h; series mostly up to 57.5 µM
Procedure, shortened: as §2

Tov-21-G = assay: as above; settings: Gynecologic cancer cell panel viability, ATPlite luminescence, 48 h; series mostly up to 57.5 µM
Procedure, shortened: as §2

Tov112D = assay: as above; settings: Gynecologic cancer cell panel viability, ATPlite luminescence, 48 h; series mostly up to 57.5 µM
Procedure, shortened: as §2
On the % scale 0 is the no-effect control and ±100 the full control effect.

Cn1cc(C(=O)[C@@H]2CCc3nc[nH]c3C2)c2ccccc21
inactive: outcome (MCC-13) | outcome (MCC-26) | outcome (MKL-1) | outcome (MKL-2) | outcome (UISO) | outcome (WaGa) | outcome (C33A) | outcome (CAOV3) | outcome (CASKI) | outcome (Es-2) | outcome (HeLa) | outcome (Hek293T) | outcome (JEG-3) | Potency (OV90) | outcome (PA-1) | outcome (SKOV3) | outcome (Tov-21-G) | outcome (Tov112D)

C[C@@H](c1ncncc1F)C(O)(Cn1cncn1)c1ccc(F)cc1F (some centres undefined)
inactive: outcome (MCC-13) | outcome (MCC-26) | outcome (MKL-1) | outcome (MKL-2) | outcome (UISO) | outcome (WaGa) | outcome (C33A) | outcome (CAOV3) | outcome (CASKI) | outcome (Es-2) | outcome (HeLa) | outcome (Hek293T) | outcome (JEG-3) | outcome (PA-1) | outcome (SKOV3) | outcome (Tov-21-G) | outcome (Tov112D)

Cc1cc(-n2nc3ccc(Cl)cc3n2)c(O)c(C(C)(C)C)c1
inactive: outcome (MCC-13) | outcome (MCC-26) | outcome (MKL-1) | outcome (MKL-2) | outcome (UISO) | outcome (WaGa) | outcome (C33A) | outcome (CAOV3) | outcome (CASKI) | outcome (Es-2) | outcome (HeLa) | outcome (Hek293T) | outcome (JEG-3) | Potency (OV90) | outcome (PA-1) | outcome (SKOV3) | outcome (Tov-21-G) | outcome (Tov112D)

CCOc1ccc(C(=O)OCCN(CC)CC)cc1
inactive: outcome (MCC-13) | outcome (MCC-26) | outcome (MKL-1) | outcome (MKL-2) | outcome (UISO) | outcome (WaGa) | outcome (C33A) | outcome (CAOV3) | outcome (CASKI) | outcome (Es-2) | outcome (HeLa) | outcome (Hek293T) | outcome (JEG-3) | Potency (OV90) | outcome (PA-1) | outcome (SKOV3) | outcome (Tov-21-G) | outcome (Tov112D)

C=CCOc1ccccc1OCC(O)CNC(C)C (centres undefined)
inactive: outcome (MCC-13) | outcome (MCC-26) | outcome (MKL-1) | outcome (MKL-2) | outcome (UISO) | outcome (WaGa) | outcome (C33A) | outcome (CAOV3) | outcome (CASKI) | outcome (Es-2) | outcome (HeLa) | outcome (Hek293T) | outcome (JEG-3) | Potency (OV90) | outcome (PA-1) | outcome (SKOV3) | outcome (Tov-21-G) | outcome (Tov112D)

CNc1c2c(nn1C)CCCC2
inactive: outcome (MCC-13) | outcome (MCC-26) | outcome (MKL-1) | outcome (MKL-2) | outcome (UISO) | outcome (WaGa) | outcome (C33A) | outcome (CAOV3) | outcome (CASKI) | outcome (Es-2) | outcome (HeLa) | outcome (Hek293T) | outcome (JEG-3) | Potency (OV90) | outcome (PA-1) | outcome (SKOV3) | outcome (Tov-21-G) | outcome (Tov112D)

CCOc1cc(NC(C)=O)ccc1C(=O)OC
inactive: outcome (MCC-13) | outcome (MCC-26) | outcome (MKL-1) | outcome (MKL-2) | outcome (UISO) | outcome (WaGa) | outcome (C33A) | outcome (CAOV3) | outcome (CASKI) | outcome (Es-2) | outcome (HeLa) | outcome (Hek293T) | outcome (JEG-3) | Potency (OV90) | outcome (PA-1) | outcome (SKOV3) | outcome (Tov-21-G) | outcome (Tov112D)

CN1CCN(C(=O)C2CCCCC2)CC1
inactive: outcome (MCC-13) | outcome (MCC-26) | outcome (MKL-1) | outcome (MKL-2) | outcome (UISO) | outcome (WaGa) | outcome (C33A) | outcome (CAOV3) | outcome (CASKI) | outcome (Es-2) | outcome (HeLa) | outcome (Hek293T) | outcome (JEG-3) | Potency (OV90) | outcome (PA-1) | outcome (Tov-21-G) | outcome (Tov112D)

CN1C(C)(C)CCCC1(C)C
inactive: outcome (MCC-13) | outcome (MCC-26) | outcome (MKL-1) | outcome (MKL-2) | outcome (UISO) | outcome (WaGa) | outcome (C33A) | outcome (CAOV3) | outcome (CASKI) | outcome (Es-2) | outcome (HeLa) | outcome (Hek293T) | outcome (JEG-3) | Potency (OV90) | outcome (PA-1) | outcome (SKOV3) | outcome (Tov-21-G) | outcome (Tov112D)

COCC(=O)Nc1c(I)c(C(=O)NCC(O)CO)c(I)c(C(=O)N(C)CC(O)CO)c1I (centres undefined)
inactive: outcome (MCC-13) | outcome (MCC-26) | outcome (MKL-1) | outcome (MKL-2) | outcome (UISO) | outcome (WaGa) | outcome (C33A) | outcome (CAOV3) | outcome (CASKI) | outcome (HeLa) | outcome (Hek293T) | outcome (JEG-3) | Potency (OV90) | outcome (PA-1) | outcome (SKOV3) | outcome (Tov-21-G) | outcome (Tov112D)

OCC(O)CS (centres undefined)
inactive: outcome (MCC-13) | outcome (MCC-26) | outcome (MKL-1) | outcome (MKL-2) | outcome (UISO) | outcome (WaGa) | outcome (C33A) | outcome (CAOV3) | outcome (CASKI) | outcome (Es-2) | outcome (HeLa) | outcome (Hek293T) | outcome (JEG-3) | Potency (OV90) | outcome (PA-1) | outcome (SKOV3) | outcome (Tov-21-G) | outcome (Tov112D)

NC(N)=NCCN1CCCCCCC1
inactive: activity change, negative = cytotoxicity (MCC-13) 12.6% [at 0.597 µM] | activity change, negative = cytotoxicity (MCC-26) 12.5% [at 0.597 µM] | activity change, negative = cytotoxicity (MKL-1) 13.2% [at 0.597 µM] | activity change, negative = cytotoxicity (MKL-2) 3.8% [at 0.597 µM] | activity change, negative = cytotoxicity (UISO) 18% [at 0.597 µM] | activity change, negative = cytotoxicity (WaGa) 12.9% [at 0.597 µM] | activity change, negative = cytotoxicity (C33A) 9.99% [at 0.462 µM] | activity change, negative = cytotoxicity (CAOV3) -2.11% [at 0.462 µM] | activity change, negative = cytotoxicity (CASKI) -2.55% [at 0.462 µM] | activity change, negative = cytotoxicity (Es-2) -4.19% [at 0.462 µM] | activity change, negative = cytotoxicity (HeLa) 0.1% [at 0.462 µM] | activity change, negative = cytotoxicity (Hek293T) -4.03% [at 0.462 µM] | activity change, negative = cytotoxicity (JEG-3) -3.39% [at 0.462 µM] | activity change, negative = cytotoxicity (OV90) -3.97% [at 0.462 µM] | activity change, negative = cytotoxicity (PA-1) 8.5% [at 0.462 µM] | activity change, negative = cytotoxicity (SKOV3) 6.07% [at 0.462 µM] | activity change, negative = cytotoxicity (Tov-21-G) 1.66% [at 0.462 µM] | activity change, negative = cytotoxicity (Tov112D) 3.26% [at 0.462 µM]

Cc1c(N(C)C)c(=O)n(-c2ccccc2)n1C
inactive: outcome (MCC-13) | outcome (MCC-26) | outcome (MKL-1) | outcome (MKL-2) | outcome (UISO) | outcome (WaGa) | outcome (C33A) | outcome (CAOV3) | outcome (CASKI) | outcome (Es-2) | outcome (HeLa) | outcome (Hek293T) | outcome (JEG-3) | Potency (OV90) | outcome (PA-1) | outcome (SKOV3) | outcome (Tov-21-G) | outcome (Tov112D)

C/C(=C(\CCO)SS/C(CCO)=C(\C)N(C=O)Cc1cnc(C)nc1N)N(C=O)Cc1cnc(C)nc1N
inactive: outcome (MCC-13) | outcome (MCC-26) | outcome (MKL-1) | outcome (MKL-2) | outcome (UISO) | outcome (WaGa) | outcome (C33A) | outcome (CAOV3) | outcome (CASKI) | outcome (Es-2) | outcome (HeLa) | outcome (Hek293T) | outcome (JEG-3) | Potency (OV90) | outcome (PA-1) | outcome (SKOV3) | outcome (Tov-21-G) | outcome (Tov112D)
